From PubChem BioAssay (NCI)
This is part of a sample that, as a whole, favours compounds with a hit. Of some 83,000 tested, about 20% had one in any assay.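 The endpoint reported here, percent growth, reads 100 for growth as untreated, 0 for no net growth and -100 for all cells dead.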 Activity calls are given as the source filed them. Rule for the calls: active = growth percent below 10; inactive = the rest.

What follows are compounds tested on HL-60(TB) leukemia (assay: NCI-60 one-dose screen, 48 h (100 = growth as untreated, 0 = no growth, -100 = all killed)). Settings: 10 µM unless noted.
With `Nc1nc(N(Cc2ccccc2)c2ccccc2)c2cn[nH]c2n1` the growth was 32.8% (inactive). For `COc1ccccc1Nc1nnc(COc2ccc(CNC(=O)CCCC/C=C/C(C)C)cc2OC)o1`, the growth was 81.1% (inactive). With `O=C1/C(=C/c2ccc3c(c2)OCO3)SC(=S)N1C1c2ccccc2Oc2ccccc21` the growth was 86.1% (inactive). For `COC(=O)C(C)Oc1ccc(OC#N)cc1` (stereo not given), the growth was 46.1% (inactive). With `Cc1ccc(C2CC(c3ccc(Nc4nc(NCCO)nc(Nc5ccc(Cl)cc5)n4)cc3)=NN2c2cc(Cl)cc(Cl)c2)cc1` (stereo not given) the growth was 100% (inactive). In the case of `O=C(CCCn1c(=O)c2sc3ccccc3c2n2nnc(-c3ccccc3)c12)NCCc1cnc[nH]1`, the growth is reported as 82.9% (inactive). In the case of `Cc1onc(-c2c(F)cccc2Cl)c1-c1ncc(-c2ccc(Br)cc2)o1`, the growth is reported as 37.5% (inactive). For `COc1ccc(-c2cc(-c3ccc(Cl)cc3)nc(SCCCC(=O)NO)n2)cc1OC`, the growth was -32.4% (active). With `CC(C)(C)c1ccc(S(=O)(=O)Oc2ccc(-c3sc4cc(OS(=O)(=O)c5ccc(C(C)(C)C)cc5)ccc4c3C(=O)c3ccc(OCCN4CCCCC4)cc3)cc2)cc1` the growth was 95.3% (inactive). For `C=C1CCC2C3(C)COC(c4ccccc4)OC3CCC2(C)C1/C=C/C1=CCOC1=O` (stereo not given), the growth was 0.949% (active). `CN(CSc1ccc(Cl)cc1)c1ccc(CSc2ccc(Cl)cc2)cc1` was tested, and the growth was -16.2% (active). With `CCCCC(CC#N)(CCC)CCC` the growth was 104% (inactive). With `O=C1NC(=O)C(Cc2ccc(OCc3ccc(-c4ccc(Cl)cc4Cl)cc3)cc2)S1` (stereo not given) the growth was 56.9% (inactive). For `COc1ccc(-c2csc(NC(=O)CSc3nc(C)c(-c4ccccc4)n3Nc3ccccc3)n2)cc1`, the growth was 50.3% (inactive). For `Oc1[nH]c2ccccc2c1/C=c1/ccc2c(c1)N=C(c1ccc(C(F)(F)F)cc1)N=2`, the growth was 74.3% (inactive). With `COc1ccc2c(CCc3ccc(Cl)cc3)c3[n+](cc2c1OC)CCc1cc2c(cc1-3)OCO2` the growth was 10% (inactive). `Clc1ccc(CCC(Cn2ccnc2)Sc2c(Cl)cccc2Cl)cc1` (stereo not given) was tested, and the growth was 2.26% (active). With `O=[N+]([O-])c1cc([N+](=O)[O-])c(NN=C(c2ccc(O)cc2)c2ccc(O)cc2)cc1Cl` the growth was 12.7% (inactive). For `CCOC(=O)c1c(C)nc2c(c1N)/C(=C/c1ccc(OC)cc1)C(=O)N2Cc1ccc(F)cc1`, the growth was 4.72% (active). `COc1ccc(C/C(C)=C(\c2ccc(OCCN3CCCCCC3)cc2)c2ccc(OC(=O)C3CCCCC3)cc2)cc1` was tested, and the growth was 17.1% (inactive). For `C=C(C)[C@@H]1CC[C@]2(C(=O)NCCCN)CC[C@]3(C)[C@H](CC[C@@H]4[C@@]5(C)CC[C@H](O)C(C)(C)[C@@H]5CC[C@]43C)[C@@H]12`, the growth was 1.25% [100 µM] (active). With `CCCCN(CC)CCCCCCCCCCN1CCCc2cc(OC)ccc21` the growth was -54% (active). For `O=C(Cc1cccc2ccccc12)N/N=C/c1ccc2c(c1)CCC2`, the growth was 68.3% (inactive). For `CC(=O)O[C@H]1C[C@@H]2C(C)(C)C(=O)CC[C@@]2(C)c2ccc(C(C)C)cc21`, the growth was 99.2% (inactive). `CC1c2ccccc2N(S(=O)(=O)c2ccccc2)C1C` (stereo not given) was tested, and the growth was 67.6% (inactive). In the case of `CCOC(=O)c1cc(C#N)n2ccc3ccccc3c12`, the growth is reported as 92.1% (inactive). In the case of `N[C@@H]1CCC[C@H]1NCCCCN1C(=O)c2cccc3cccc(c23)C1=O`, the growth is reported as 91.1% (inactive). For `CCOC(=O)c1ccc(-c2ccc3cc(OC)ccc3c2)nc1C`, the growth was 91.2% (inactive). For `O=[N+]([O-])c1ccc(-c2cc3c(Nc4ccc(Cl)c(C(F)(F)F)c4)ncnc3s2)cc1`, the growth was -41.3% (active). In the case of `CC(C)Sc1nc(NNC(N)=S)c(C#N)c(-c2ccc(F)cc2)n1`, the growth is reported as 94.9% (inactive). `CC(C)N(Cc1ccccc1)c1c(Cl)ssc1=O` was tested, and the growth was 113% (inactive). `C/C=C/C1=CN2C(=O)c3cc(OC4OC(C)C(NC)C(C)(O)C4O)c(C)c(O)c3N=C[C@@H]2C1` (stereo not given in full) was tested, and the growth was -4.33% (active). For `COc1cc(/C=N/NC(=S)NNC(=S)NC2CCCCC2)cc(OC)c1OC`, the growth was 104% (inactive). `COc1cccc2c(=O)c3c(sc12)c(NCCCN)nc1ccccc13` was tested, and the growth was 44.2% (inactive). For `NC(=O)c1c(NC(=O)c2ccc(C(F)(F)F)cc2Cl)sc2c1CCC(=O)C2`, the growth was -12.9% (active). In the case of `COc1ccc(C2CC(=O)c3c(O)c(OC)c(OC)c(OC)c3O2)c(O)c1` (stereo not given), the growth is reported as 2.26% (active). For `CNC=O`, the growth was 89.6% (inactive). For `O=C(O)c1cc(C(=O)O)cc([N+](=O)[O-])c1`, the growth was 94.5% (inactive). For `Cc1ccc(C)c(-n2c(-c3ccc(Br)cc3)csc2=NC(=O)c2ccccc2F)c1`, the growth was -21.6% (active). With `COc1ccc(/C=C/c2c(C(=O)/C=C/c3ccc(Cl)cc3)c(C)nc3ccccc23)cc1` the growth was 10% (inactive).
